Compound activity deposited in PubChem BioAssay by The Scripps Research Institute Molecular Screening Center.
PPARg SRC-2 ag = promotes SRC-2 coactivator recruitment by human PPARgamma | hit rate 0.34% among 200,000 | AID 1032 | PPARgamma LBD-SRC-2 recruitment, biochemical | activation, % at 8 µM; in the data active = activation above about 22%
Target sequence (P37231 whole entry, looked up, the tested form may be a part): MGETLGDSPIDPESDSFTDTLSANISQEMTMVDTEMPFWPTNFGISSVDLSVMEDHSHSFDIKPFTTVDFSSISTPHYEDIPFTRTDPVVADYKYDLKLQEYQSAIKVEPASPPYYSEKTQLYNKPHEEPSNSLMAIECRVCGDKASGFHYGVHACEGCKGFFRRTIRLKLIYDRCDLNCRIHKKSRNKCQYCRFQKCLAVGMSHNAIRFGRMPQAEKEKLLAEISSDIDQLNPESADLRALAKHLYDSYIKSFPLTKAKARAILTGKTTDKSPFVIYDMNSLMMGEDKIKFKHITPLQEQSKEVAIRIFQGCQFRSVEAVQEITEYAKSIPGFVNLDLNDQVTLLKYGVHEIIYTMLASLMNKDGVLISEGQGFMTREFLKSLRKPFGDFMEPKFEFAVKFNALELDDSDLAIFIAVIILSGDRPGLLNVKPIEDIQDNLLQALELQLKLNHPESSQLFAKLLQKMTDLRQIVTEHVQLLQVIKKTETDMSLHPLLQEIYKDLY
PPARg SRC-3 ag = PPARgamma-driven SRC-3 recruitment agonism | P37231 | activation, % at 8 µM | biochemical PPARgamma/SRC-3 coactivator recruitment assay | hit rate 0.26% among 200,000 | AID 731; in the data active = activation above about 23%
TR-FRET SRC-2 ct = counter-screen for PPARgamma SRC-2 recruitment agonists: TR-FRET artefact; active compounds read high; TR-FRET ratio at 8 µM; hit rate 0.4% among 200,000; AID 1049
SRC3 TRFRET art = flags TR-FRET format artefacts in PPARgamma SRC-3 recruitment agonist screen; TR-FRET artefact counter-screen, PPARgamma/SRC-3 format; active compounds read high; TR-FRET ratio at 8 µM; hit rate 0.39% among 99,000
SRC1 TRFRET art = counter-screen for PPARgamma SRC-1 recruitment agonists: TR-FRET artefact | TR-FRET detection artefact counter-screen, emission ratio; active compounds read high | TR-FRET ratio at 8 µM | hit rate 0.34% among 99,000 | AID 1051; in the data active = TR-FRET ratio above about 2300
PPARg SRC1 recr = agonists of human PPARgamma SRC-1 coactivator recruitment | P37231 | activation, % at 8 µM | PPARgamma-SRC-1 coactivator recruitment biochemical assay | hit rate 0.41% among 200,000; in the data active = activation above about 19%
Numbers stand for hits; n = inactive; x = not tested or not shown. An excerpt weighted towards active compounds, which were near 0.84% of everything screened. Cut-off read from the data, not from the text of the source, unless noted: active = TR-FRET ratio above about 2000; inactive = the rest.

SMILES | PPARg SRC-2 ag | PPARg SRC-3 ag | TR-FRET SRC-2 ct | SRC3 TRFRET art | SRC1 TRFRET art | PPARg SRC1 recr
CCN(C(=O)Cc1cccs1)c1nnc(-c2cccnc2)s1 | n | n | n | x | x | n
COc1cccc(CNc2ccccc2O)c1OCc1ccccc1F | n | n | n | n | n | n
O=C(COc1ccc2ccccc2c1)NNC(=O)Cc1ccccc1 | n | n | n | n | 2551 | 65.3
O=C(COc1ccc2ccccc2c1)Nc1ccc(S(=O)(=O)N2CCCCCC2)cc1 | n | n | 2073 | x | x | n
CCOC(=O)CSc1c(-c2ccc(Cl)cc2)[nH]c2ccccc12 | n | n | n | 2441 | n | n
COc1ccc(C(=O)Nc2scc(-c3ccc(Cl)cc3Cl)c2C(N)=O)cc1 | n | n | 1986 | x | x | n
CCOc1cc(CNc2ccc(N3CCCC3)cc2)cc(Cl)c1OC | n | n | 2050 | n | n | n
O=C(CSc1ncnc2c1nnn2Cc1ccccc1F)N1CCN(c2ccccc2)CC1 | 67 | n | 2938 | x | x | n
CCOc1ccc(N2CSC3=C(C#N)C(c4ccco4)CC(=O)N3C2)cc1 (configuration not stated) | 25 | n | n | x | x | n
Cn1c(C(=O)N2CCOCC2)cnc1Sc1ncc(C(F)(F)F)cc1Cl | 21.8 | n | n | x | x | n
CN(CCC#N)CC(=O)Nc1ccc(NC(=O)CN(C)CCC#N)cc1 | n | n | n | x | x | n
Cc1cc(C(=O)N/N=C/c2cn[nH]c2-c2ccccc2)cs1 | 25 | n | n | n | n | n
COc1ccc(Nc2cnn(-c3nc4ccccc4s3)c(=O)c2Cl)cc1 | n | n | n | n | n | n
Cc1cc(N2CCC(C(=O)NC3CCCCC3)CC2)nc(-c2ccccc2)n1 | n | n | n | 2155 | n | n
O=C(c1cnc(-c2ccc(Cl)cc2)s1)c1ccc(Cl)cc1Cl | n | 36 | n | x | x | n
COc1cccc(C(=O)NCc2ccc3c(c2)cc(C)n3C)c1 | n | n | 2069 | 2355 | 2604 | n
CC(=S)c1c(C)cc2cc(C)ccn12 | n | n | n | n | n | n
CCOc1ccc2[nH]c(=O)c(C(c3nnnn3C3CCCCC3)N3CCN(C)CC3)cc2c1 (configuration not stated) | n | n | n | n | n | 23
O=C(O)c1cnn(-c2ccccc2)c1-n1cccc1 | n | n | n | x | x | n
CN(C)CCCN(C(=O)c1ccc2c(c1)CCCC2)c1nc2c(F)cccc2s1 | n | n | n | n | n | n
COc1ccc(OC)c(C(C)NC(=O)Nc2cccc(C(C)=O)c2)c1 (configuration not stated) | n | n | n | n | n | n
N#Cc1ccc(/C=N/N=C(N)N)cc1 | n | 26 | n | x | x | n
O=C(Nc1ccc(F)cc1)c1ccccc1CC[N+](=O)[O-] | n | n | n | x | x | n
CCCN1C=CC(=C/C=C(\C#N)C(=O)OCC)C=C1 | n | n | n | x | x | n
Cc1ccc(C(=O)N[C@H](C(=O)OCC(=O)NC2CCS(=O)(=O)C2)C(C)C)cc1 (some centres not stated) | n | n | n | n | n | n
CCN1CCCC1CNC(=O)c1cc2c(-c3ccc(Cl)cc3)nn(C)c2s1 (configuration not stated) | n | n | n | x | x | 21.6
Cc1nc(N2CCN(S(=O)(=O)c3ccc(F)cc3)CC2)c2c(-c3cccs3)csc2n1 | n | n | 2641 | 2853 | 3173 | n
CC1CN(C(=O)/C(C#N)=C2\N=C(NC(=O)c3ccccc3Cl)c3ccccc32)CC(C)O1 (configuration not stated) | n | n | n | n | n | n
COC(=O)[C@@H]1CCCN1C(=O)CCc1nnc(C2CCCCC2)o1 | n | n | n | n | n | n
COC(=O)c1ccccc1NC(=O)c1cc(-c2ccc(O)cc2)on1 | n | n | n | x | x | 35
